Data: PubChem BioAssay (Tox21)
Records with an inconclusive call do not appear. The source made the active and inactive calls. Unless noted, the call rests on the fitted dose curve; in most records, active means well fitted curve in the direction sought with a large enough effect in the repeat runs; inconclusive means weak or mixed curves; inactive means no such curve, though single readings can be large; an effect the other way counts as inactive or inconclusive.

Key:
[1] = qHTS RealTime-Glo MT Cell Viability Assay in HEK293 cells - 8 hour (AID 1224887); further: top concentration of the series differs between compounds; nearly all actives have a fitted effect of over 50% in size
How it was run: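 Tox21 screen in HEK293 using RealTime-Glo MT chemistry, with cells and reagent co-dispensed. Luminescence proportional to viable cell number was captured at intervals during 40 h compound exposure at 37 C.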

[2] = qHTS RealTime-Glo MT Cell Viability Assay in HepG2 cells - 0 hour (AID 1224889); further: nearly all actives have a fitted effect of over 50% in size
How it was run: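 Luminescence read-out: viable HepG2 cells reduce a prosubstrate to a NanoLuc substrate, giving a signal proportional to live cell number. Reads taken at 0, 8, 16, 24, 32 and 40 h of compound exposure at 37 C.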

[3] = A CellTox Green Cytotoxicity Assay to monitor cytotoxicity in HepG2 cells - 8 hour (AID 1224890); further: nearly all actives have a fitted effect of over 45% in size
How it was run: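 Nonlytic assay: viable cells exclude the dye, so fluorescence scales with cell death. HepG2 at 600 cells/well, compounds added after 5 h, signal read across 40 h.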

[4] = qHTS assay to identify small molecule antagonists of the estrogen receptor alpha (ER-alpha) signaling pathway using the BG1 cell line in the presence of 0.1 nM 17-beta-estradiol - cell viability counter screen (AID 1259241); further: nearly all actives have a fitted effect of over 40% in size
How it was run: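 Measures cytotoxicity alongside the ER-alpha antagonist readout: VM7Luc4E2 cells, charcoal-stripped serum, 0.1 nM 17beta-estradiol final, 22 hr compound incubation at 37C, CellTiter-Fluor fluorescence.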

[5] = qHTS assay to identify small molecule antagonists of the androgen receptor (AR) signaling pathway using the MDA cell line in the presence of 0.5 nM R1881 - cell viability counter screen (AID 1259242); further: nearly all actives have a fitted effect of over 45% in size
How it was run: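 R1881 at 0.5 nM final stimulated MDA-kb2 cells during 16 hr compound treatment at 37C. Cytotoxicity read: CellTiter-Fluor fluorescence after 30 min.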

[6] = target: Androgen receptor (Homo sapiens) (UniProt P10275); test: qHTS assay to identify small molecule antagonists of the androgen receptor (AR) signaling pathway using the MDA cell line in the presence of 0.5 nM R1881 (AID 1259243); further: nearly all actives have a fitted effect of over 50% in size; further: potency means the concentration at half of the fitted maximal effect
Androgen receptor (Homo sapiens), sequence (P10275 whole entry, looked up): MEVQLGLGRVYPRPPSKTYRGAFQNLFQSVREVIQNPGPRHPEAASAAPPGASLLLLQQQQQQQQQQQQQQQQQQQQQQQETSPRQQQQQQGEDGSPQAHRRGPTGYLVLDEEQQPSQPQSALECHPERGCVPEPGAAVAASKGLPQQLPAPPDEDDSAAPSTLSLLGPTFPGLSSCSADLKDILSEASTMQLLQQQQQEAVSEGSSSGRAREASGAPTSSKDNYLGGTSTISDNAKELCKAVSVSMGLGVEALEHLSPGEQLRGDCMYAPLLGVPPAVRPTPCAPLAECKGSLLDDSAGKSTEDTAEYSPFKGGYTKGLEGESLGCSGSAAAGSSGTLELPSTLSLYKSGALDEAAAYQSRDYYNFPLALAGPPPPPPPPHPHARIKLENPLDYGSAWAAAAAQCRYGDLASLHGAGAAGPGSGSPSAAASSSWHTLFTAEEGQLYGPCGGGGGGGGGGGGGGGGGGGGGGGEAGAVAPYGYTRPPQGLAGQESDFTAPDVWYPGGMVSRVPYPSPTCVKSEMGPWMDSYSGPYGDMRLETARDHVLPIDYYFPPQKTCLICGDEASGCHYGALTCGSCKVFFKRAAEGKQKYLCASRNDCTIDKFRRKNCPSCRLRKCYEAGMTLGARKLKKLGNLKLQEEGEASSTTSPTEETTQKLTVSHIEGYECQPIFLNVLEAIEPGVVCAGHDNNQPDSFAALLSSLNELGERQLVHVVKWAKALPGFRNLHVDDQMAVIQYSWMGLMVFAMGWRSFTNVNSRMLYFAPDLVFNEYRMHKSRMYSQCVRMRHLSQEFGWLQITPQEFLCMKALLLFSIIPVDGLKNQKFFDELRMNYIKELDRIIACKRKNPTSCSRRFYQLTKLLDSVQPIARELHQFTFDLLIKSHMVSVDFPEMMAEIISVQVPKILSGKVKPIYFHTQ
How it was run: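 We exposed MDA-kb2 cells to compounds under 0.5 nM R1881 stimulation for 16 hr at 37C and quantified MMTV-driven luciferase by luminescence.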

[7] = qHTS assay to identify small molecule HDAC inhibitors (AID 1259364);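 further: wild-type HCT-116 cells with endogenous class I/II HDAC activity; top concentration of the series differs between compounds; nearly all actives have a fitted effect of over 45% in size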
How it was run: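 Relative class I and II HDAC activity is taken from the luminogenic signal in HCT-116 cells, with compound exposure 2 hr and reagent development 30 min at room temperature.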

[8] = qHTS assay to identify small molecule HDAC inhibitors - cell viability counter screen (AID 1259365); further: series mostly up to about 92 µM; nearly all actives have a fitted effect of over 50% in size
How it was run: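 Following a 2hr exposure of overnight-plated wild-type HCT-116 cells to DMSO-delivered compounds, CellTiter-Glo was added and luminescence recorded after 30min at room temperature.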

[9] = qHTS assay to identify small molecule agonists of the sonic hedgehog signaling (Shh) pathway - cell viability counter screen (AID 1259366); further: nearly all actives have a fitted effect of over 50% in size
How it was run: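 After a 4hr attachment at 37C, NIH/3T3 cells bearing an integrated Gli1-driven luciferase reporter were dosed with compounds. Treatment lasted 24hr, with the final hour including CellTiter-Fluor for a fluorescence viability measurement.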

[10] = qHTS assay to identify small molecule agonists of the sonic hedgehog signaling (Shh) pathway (AID 1259368; calls by dose curve;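 further: NIH/3T3-derived 3T3Gli1-Luc cells carrying a stable Gli1-driven firefly luciferase reporter; series mostly up to about 92 µM; nearly all actives have a fitted effect of over 15% in size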)
How it was run: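 Mouse fibroblast (NIH/3T3) reporter cells with stably integrated Gli1-Luc were treated 24 hr with compound; firefly luciferase luminescence served as the read-out.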

[11] = target: Estrogen receptor beta (Homo sapiens) (UniProt Q92731); test: qHTS assay to identify small molecule agonists of the estrogen receptor beta (ER-beta) signaling pathway (AID 1259377; active means well fitted activation curve with a large enough effect in the signal ratio in the repeat runs, not every such curve was filed as active; the % refers to the signal ratio; further: potency means the concentration at half of the fitted maximal effect)
Estrogen receptor beta (Homo sapiens), sequence (Q92731 whole entry, looked up): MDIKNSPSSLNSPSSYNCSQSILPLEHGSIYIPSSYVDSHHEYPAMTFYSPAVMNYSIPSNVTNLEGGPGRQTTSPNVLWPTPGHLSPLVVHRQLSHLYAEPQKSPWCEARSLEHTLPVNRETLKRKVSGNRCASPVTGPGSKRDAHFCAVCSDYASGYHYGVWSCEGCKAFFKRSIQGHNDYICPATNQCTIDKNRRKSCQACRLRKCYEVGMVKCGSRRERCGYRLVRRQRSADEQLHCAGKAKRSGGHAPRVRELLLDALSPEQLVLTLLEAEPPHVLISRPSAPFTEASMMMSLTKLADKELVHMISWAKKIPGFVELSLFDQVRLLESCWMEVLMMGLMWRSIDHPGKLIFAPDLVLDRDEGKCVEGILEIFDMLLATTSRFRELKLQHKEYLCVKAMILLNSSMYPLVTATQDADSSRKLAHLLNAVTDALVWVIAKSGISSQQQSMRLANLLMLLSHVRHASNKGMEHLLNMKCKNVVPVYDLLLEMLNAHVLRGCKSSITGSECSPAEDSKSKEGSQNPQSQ
How it was run: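 In HEK293T cells bearing a UAS-beta-lactamase reporter under ER-beta control, DMSO-delivered compounds were incubated for 16 hr at 37C. Activity was detected as fluorescence 2 hours after LiveBLAzer B/G FRET substrate addition.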

[12] = target: Estrogen receptor beta (Homo sapiens) (UniProt Q92731); test: qHTS assay to identify small molecule antagonists of the estrogen receptor beta (ER-beta) signaling pathway (AID 1259378; active means well fitted inhibition curve with a large enough effect in the signal ratio in the repeat runs, not every such curve was filed as active; the % refers to the signal ratio)
How it was run: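 ER-beta-UAS-bla HEK293T (GripTite) cells in 2% charcoal-stripped FBS medium were preincubated 6 hr at 37C, dosed with compound, then stimulated with 1 nM E2 (final) for 16 hr; beta-lactamase reporter read by B/G FRET fluorescence after 2 hr substrate loading.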

[13] = qHTS assay to identify small molecule agonists of the androgen receptor (AR) signaling pathway in the presence of an antagonist - cell viability counter screen (AID 1259379);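 further: MDA-kb2 human breast cancer cells carrying an MMTV luciferase reporter; series mostly up to about 92 µM; nearly all actives have a fitted effect of over 25% in size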
How it was run: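 A CellTiter-Fluor read-out measured viability of MDA-kb2 reporter cells (MMTV promoter with AR and GR response elements). Treatment: nilutamide 3.0uM final with compounds at 15 concentrations, 16 hr, 37C, 0% CO2.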

[14] = qHTS assay to identify small molecule agonists of the estrogen receptor beta (ER-beta) signaling pathway - cell viability counter screen (AID 1259380); further: nearly all actives have a fitted effect of over 30% in size
How it was run: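 Cells used were ER-beta-UAS-bla HEK293T in medium with 2% charcoal-stripped FBS. They were treated for 16 hr at 37C. Viability came from CellTiter-Glo luminescence.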

[15] = target: Androgen receptor (Homo sapiens) (UniProt P10275); test: qHTS assay to identify small molecule agonists of the androgen receptor (AR) signaling pathway in the presence of an antagonist (AID 1259381; calls by dose curve; further: nearly all actives have a fitted effect of over 15% in size)
How it was run: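 Using human MDA-kb2 cells with an MMTV promoter–luciferase construct (AR and GR response elements), agonist activity is scored under 3.0uM nilutamide (final) co-treatment; 16hr incubation, 37C, luminescence readout via ONE-Glo.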

[16] = target: Estrogen receptor (Homo sapiens) (UniProt P03372); test: qHTS assay to identify small molecule antagonists of the estrogen receptor alpha (ER-alpha) signaling pathway using the BG1 cell line in the presence of 0.1 nM 17-beta-estradiol (AID 1259244); further: nearly all actives have a fitted effect of over 50% in size
Estrogen receptor (Homo sapiens), sequence (P03372 whole entry, looked up): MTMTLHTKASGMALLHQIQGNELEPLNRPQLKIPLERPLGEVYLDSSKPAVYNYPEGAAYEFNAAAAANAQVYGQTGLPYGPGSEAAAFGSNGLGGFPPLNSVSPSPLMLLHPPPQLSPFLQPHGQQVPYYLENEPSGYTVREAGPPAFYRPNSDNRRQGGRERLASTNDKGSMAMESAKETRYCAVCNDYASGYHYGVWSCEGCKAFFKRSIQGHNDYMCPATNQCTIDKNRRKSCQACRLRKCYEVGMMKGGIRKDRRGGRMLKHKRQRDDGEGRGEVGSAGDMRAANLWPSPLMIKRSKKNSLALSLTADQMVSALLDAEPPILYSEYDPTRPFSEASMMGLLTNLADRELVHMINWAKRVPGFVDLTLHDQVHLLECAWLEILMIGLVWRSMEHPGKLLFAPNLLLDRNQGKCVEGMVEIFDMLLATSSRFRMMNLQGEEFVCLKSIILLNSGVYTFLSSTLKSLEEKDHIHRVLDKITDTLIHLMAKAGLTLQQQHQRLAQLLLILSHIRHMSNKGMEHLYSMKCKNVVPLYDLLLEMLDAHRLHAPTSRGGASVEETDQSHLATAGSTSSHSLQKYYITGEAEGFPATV
How it was run: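 VM7Luc4E2; 4xERE-luciferase; 0.1 nM E2 final; 22 h co-incubation, 37C; ONE-Glo luminescence after 30 min at room temperature.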

[17] = qHTS assay to identify small molecule antagonists of the sonic hedgehog signaling (Shh) pathway (AID 1259369; calls by dose curve; further: nearly all actives have a fitted effect of over 45% in size)
How it was run: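 Conditioned medium drives Shh signalling in 3T3Gli1-Luc cells; compounds in DMSO co-applied, 24hr at 37 C, then luciferase luminescence.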

[18] = qHTS assay to identify small molecule phospholipidosis (PLD) inducers (AID 1259344; active means well fitted curve in the direction sought with a large enough effect; an effect the other way counts as inactive or inconclusive)
How it was run: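 HepG2 cells grown on collagen I take up LipidTOX Red while exposed to compound for 24 h; after fixation they are imaged at 20x and pit metrics are extracted.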

[19] = qHTS assay to identify small molecule antagonists of the sonic hedgehog signaling (Shh) pathway - cell viability counter screen (AID 1259367); further: nearly all actives have a fitted effect of over 55% in size
How it was run: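 After a 4 hr settling period, 3T3 Gli1-Luc cells were treated with DMSO-dissolved chemicals and conditioned medium, kept 24 hr at 37C in 5% CO2, and assayed for viability by CellTiter-Fluor fluorescence following 1 hr reagent incubation.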

[20] = A CellTox Green Cytotoxicity Assay to monitor cytotoxicity in HEK293 cells - 16 hour (AID 1224888); further: nearly all actives have a fitted effect of over 35% in size
How it was run: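 Seeding of HEK293 cells together with cytotoxicity dye preceded a 5 h incubation at 37 C/5% CO2. Test compounds in DMSO were then added and fluorescence monitored across 40 h.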

Measured: Potency

CC(C)[C@H]1CC[C@H](C)C[C@@H]1O
inactive: [1] | [2] | [3] | [4] | [5] | [6] | [7] | [8] | [9] | [10] | [11] | [12] | [13] | [14] | [15]

CN(C)C(C)(C)CO
inactive: [1] | [2] | [3] | [4] | [5] | [16] | [7] | [8] | [9] | [10] | [17] | [13] | [14]

CCC(=O)c1c(O)cc(O)cc1O
inactive: [1] | [2] | [3] | [4] | [5] | [6] | [16] | [18] | [7] | [8] | [9] | [19] | [10] | [17] | [12] | [13] | [15]

CCC(=O)Oc1ccc2c(c1)CC[C@@H]1[C@@H]2CC[C@@]2(C)[C@H]1C[C@@H](OC(=O)CC)[C@@H]2OC(=O)CC
active: [6] 8.41 µM | [11] 0.0211 µM
inactive: [1] | [20] | [4] | [5] | [16] | [7] | [8] | [9] | [10] | [13] | [14] | [15]

O=NN(CCCl)C(=O)NC1CCCCC1
inactive: [1] | [20] | [3] | [4] | [5] | [18] | [7] | [8] | [19] | [10] | [17] | [11] | [13] | [14]

CCCC(=O)OCCC(C)CCC=C(C)C (configuration not stated)
inactive: [1] | [20] | [3] | [4] | [5] | [7] | [8] | [9] | [19] | [10] | [11] | [12] | [13] | [14]

CC(C)Nc1ccccc1
inactive: [1] | [20] | [4] | [5] | [16] | [7] | [8] | [9] | [19] | [10] | [17] | [11] | [12] | [13] | [14]

O=C(O)CCCCCC(=O)O
inactive: [1] | [2] | [3] | [4] | [5] | [16] | [7] | [8] | [9] | [19] | [10] | [17] | [11] | [13] | [14]
